sPLA2-III inh – Inhibits HGIII-sPLA2 liposome hydrolysis, primary screen; Q9NZ20; QFRET BODIPY PC-A2 liposome hydrolysis, fluorescence; inhibition, % at 12.2 µM; hit rate 0.56% among 370,000; AID 743126;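 active means inhibition above mean plus 3 SD of compounds lying within the high and low control bounds, cut at about 19% in these data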;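 further: 0% = median of test compound wells and 100% = no enzyme DMSO wells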
Target sequence (Q9NZ20 whole entry, looked up): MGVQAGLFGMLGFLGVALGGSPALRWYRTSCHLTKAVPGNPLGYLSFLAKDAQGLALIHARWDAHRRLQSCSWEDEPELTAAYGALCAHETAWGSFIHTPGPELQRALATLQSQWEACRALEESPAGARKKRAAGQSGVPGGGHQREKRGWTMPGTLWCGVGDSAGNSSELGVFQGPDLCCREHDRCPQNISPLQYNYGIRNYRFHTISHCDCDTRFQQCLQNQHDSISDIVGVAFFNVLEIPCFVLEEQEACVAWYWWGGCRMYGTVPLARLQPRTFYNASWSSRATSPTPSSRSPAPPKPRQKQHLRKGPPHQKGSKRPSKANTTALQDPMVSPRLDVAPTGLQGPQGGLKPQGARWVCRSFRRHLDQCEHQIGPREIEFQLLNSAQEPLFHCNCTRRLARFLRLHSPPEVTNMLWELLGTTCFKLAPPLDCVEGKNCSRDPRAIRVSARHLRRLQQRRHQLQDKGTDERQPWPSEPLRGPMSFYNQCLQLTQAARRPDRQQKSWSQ
MsrA inh – inhibits bovine methionine sulfoxide reductase A. purified bovine MsrA, absorbance read-out. inhibition, % at 15.5 µM. hit rate 0.75% among 360,000;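 further: 0% = vehicle wells with enzyme and 100% = reference inhibitor wells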
rCAG RNA binder – binds r(CAG) RNA repeats | r(CAG) RNA repeat, TO-PRO-1 dye displacement fluorescence | inhibition, % at 3 µM | hit rate 1.3% among 370,000 | AID 651821;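 active means inhibition above the plate cutoff, the mean of all test compounds on that plate plus 3 SD, cut at about 35% in these data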;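 further: 0% = DMSO alone and 100% = 100 µM mitoxantrone as full dye displacement; higher means more dye released from RNA so lower well fluorescence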
bovine MsrA act – activates bovine MsrA enzyme | purified bovine MsrA, absorbance read-out | activation, % at 10.6 µM | hit rate 0.3% among 360,000; in the data active means activation above about 7.5%;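 further: 0% = vehicle and 100% = reference activator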
MsrA conf – confirmation of bovine MsrA inhibitors; shares compounds with MsrA inh; purified bovine MsrA, absorbance read-out; inhibition, % at 15.5 µM; hit rate 41% among 2,300; AID 651822;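 further: coupled to thioredoxin reductase with NADPH and selenocystamine and DMSO as substrate; 0% = vehicle only and 100% = full effect of reference inhibitor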
* hit, by the source's call; . = not tested or not shown. An excerpt weighted towards active compounds, which were near 2.8% of everything screened. Unless noted, no stated cut-off is given here; in the data, active means inhibition above about 4.5%; inactive means the rest.

SMILES | sPLA2-III inh | MsrA inh | rCAG RNA binder | bovine MsrA act | MsrA conf
O=C(Nc1ccccc1F)C(=Cc1sc(N2CCOCC2)nc1-c1ccccc1)C(=O)Nc1ccccc1F | 7.7 | 4.8* | -1.5 | -5.9 | 4.4
COCCN1C[C@@H](CO)O[C@@H](n2cnc3c(N4CCN(C)CC4)ncnc32)C1 | . | . | . | -4.7 | .
CC1(C)OC(=O)C(=NNc2ccc(C(=O)O)cc2)C(=O)O1 | 17.5 | 4.8* | -2.3 | -4.8 | 2.2
NC(=O)N/N=C/c1ccc(-c2ccc(S(=O)(=O)Nc3ncccn3)cc2)o1 | 3.0 | 5.7* | -6.1 | -1.5 | 6.4*
Cc1ccc(C(=O)N=c2sccn2C)cc1S(=O)(=O)N1CCOCC1 | 8.8 | 6.0* | -1.9 | -2.8 | 3.1
Cn1cc(/C=N\NC(=O)c2cccs2)c2ccccc21 | 4.4 | 8.3* | 3.0 | -5.0 | 4.5
O=C(N/N=C/c1ccc([N+](=O)[O-])cc1)c1ccc2nc[nH]c2c1 | -3.2 | 5.6* | -0.6 | -0.7 | 4.8*
NS(=O)(=O)c1ccc(NC(=O)/C=C/c2cccs2)cc1 | -8.4 | 8.2* | 5.8 | -10.6 | 5.1*
COC(=O)/C(=C1/Oc2ccc(C)cc2S1)C(F)(F)F | 4.1 | 9.6* | -1.8 | -14.5 | 10.7*
CCn1ncc([N+](=O)[O-])c1C(=O)Nc1c(C)cccc1C | 10.2 | 14.0* | -3.9 | -3.6 | 6.7*
CCOc1ccc(S(=O)(=O)N2CCN(C3CC(=O)N(c4cccc(C(C)=O)c4)C3=O)CC2)cc1 (configuration not stated) | -2.4 | 0.2 | 15.9 | -1.2 | .
Cc1ccsc1/C=N/Nc1nc2ccccc2[nH]1 | 8.8 | 4.8* | 5.7 | -5.5 | 2.7
Cc1cnc(C(=O)Nc2ccc3c(c2)CCC3)cn1 | -1.8 | 2.2 | -3.4 | -14.7 | .
CC(C)CCNc1nc(N)c([N+](=O)[O-])c(NCCO)n1 | 9.2 | 4.9* | -3.5 | -11.3 | 5.1*
CCCN1CCN(c2ccc([N+](=O)[O-])cc2C#N)CC1 | 3.2 | 2.8 | -2.3 | -2.2 | .
COc1cc(/C=N/NC(=O)c2cc3ccccc3[nH]2)ccc1O | -7.0 | 8.4* | 8.2 | -0.8 | 5.9*
COc1ccc2c(c1)c(C(=O)N/N=C/c1ccc(O)c(O)c1)c(C)n2C | 12.1 | 5.5* | 7.3 | -9.9 | 4.5
O=c1c2c3c(sc2nc(NCCO)n1CCc1ccccc1)CCCCC3 | 8.9 | -0.5 | 5.3 | -0.8 | .
Cc1ccc(N=c2c([N+](=O)[O-])nn(-c3ccccc3)n2O)c(C)c1 | -6.1 | 12.3* | 2.2 | -10.1 | 15.0*
N#Cc1ccc(OCC(=O)N[C@@H](Cc2ccccc2)c2nc3ccccc3[nH]2)cc1 | -4.7 | -0.9 | -2.5 | . | .
CC1(C)CC(=O)C2=C(C1)Nc1ccccc1NC2c1ccc2c(c1)OCO2 (configuration not stated) | -2.5 | 6.6* | -2.5 | -2.1 | 4.1
O=[N+]([O-])c1ccc(N2CCCC2)c([N+](=O)[O-])c1 | -2.6 | 9.0* | 1.0 | -5.4 | 5.5*
CCN(Cc1ccccc1)c1ccc(/C=N/NS(=O)(=O)c2ccc(C)c([N+](=O)[O-])c2)cc1 | 10.8 | 4.8* | 15.4 | -12.9 | 2.2
O=C1CCCc2nc(N3CCN(c4ccccc4)CC3)ncc21 | 0.6 | -0.6 | -1.8 | -6.7 | .
CC(=O)NNC(=S)NC(=O)c1ccc(C)cc1 | 3.5 | -0.4 | -0.5 | -0.8 | .
SMILES | sPLA2-III inh | MsrA inh | rCAG RNA binder | bovine MsrA act | MsrA conf
COc1ccc2cc(-c3[nH]ncc3CN3CCCC3c3nonc3C)ccc2c1 (configuration not stated) | -5.7 | 32.8* | 4.2 | -5.9 | 25.7*
CN(C)c1cccc(NC(=O)c2cccc3c(-c4ccc(F)c(F)c4)coc23)c1 | 4.4 | 1.5 | 10.0 | -3.4 | .
Cc1cc2nc(-c3ccc(SCc4ccc(C(=O)O)cc4)nc3)[nH]c2cc1C | 1.7 | 5.5* | 22.1 | -1.9 | 4.0
Cc1cc(NC(=O)CSc2nnc(C3COc4ccccc4O3)n2C)no1 (configuration not stated) | -0.9 | -0.2 | -3.9 | 0.6 | .
C/C(N)=C(/C#N)C(=O)COC(=O)C1CSC2(c3ccc(F)cc3)CCC(=O)N12 (configuration not stated) | -2.7 | -0.4 | -4.8 | -1.0 | .
O=C(O)CC(C(=O)O)N1C(=O)/C(=C/C=C/c2ccco2)SC1=S (configuration not stated) | -6.0 | 0.0 | 34.0 | -6.7 | .
O=C(O)C(Cc1ccccc1)N1C(=O)/C(=C/c2cccnc2)SC1=S (configuration not stated) | 16.9 | 1.6 | 15.8 | -5.4 | .
Nc1nc2ccccc2n1/N=C/c1cccnc1 | 4.5 | 1.6 | -2.0 | -5.0 | .
Cc1ccc(OCCC(=O)OCC(=O)N2CC(=O)Nc3ccccc32)cc1 | -3.4 | -0.2 | 1.5 | -2.2 | .
O=C(COC(=O)c1cc(S(=O)(=O)N2CCCC2)ccc1O)Nc1ccc(S(=O)(=O)N2CCOCC2)cc1 | -8.0 | 0.7 | 26.8 | -1.9 | .
CN(C)/C(CN1CCN(C=O)CC1)=C1\N=C(c2ccccc2)OC1=O | 1.6 | 6.0* | -6.2 | -5.7 | 5.3*
CCc1ccc(S(=O)(=O)Nc2ccc(Cl)cn2)cc1 | -7.5 | 0.4 | 5.6 | -6.9 | .
O=C(CN1C(=O)S/C(=C\c2ccc(O)c([N+](=O)[O-])c2)C1=O)Nc1ccc(N2CCOCC2)cc1 | 6.7 | -0.9 | -0.7 | -3.5 | .
CCCc1nc2nc(C)c(NS(=O)(=O)c3ccc(F)cc3)c(=O)n2[nH]1 | -0.7 | -0.6 | 2.0 | -2.0 | .
CN(C)c1ccc(/C=N/NC(=O)c2cccc(N3CCCC3=O)c2)cc1 | 5.9 | 7.2* | -4.6 | -5.1 | 7.0*
Cn1cc(-c2ccccc2C(=O)O)c(=O)c2cc(Cl)ccc21 | 2.6 | 4.9* | -4.3 | -2.8 | 1.7
O=c1/c(=C/c2ccccn2)sc2n1CN(c1ccccc1)CN=2 | 4.9 | 4.8* | 1.5 | -5.1 | 3.9
CCN(CC)c1ccc(C=NCCc2ccc(S(N)(=O)=O)cc2)cc1 | 8.4 | 4.7* | 1.3 | -12.4 | 2.5
Cc1c(CC(=O)N[C@@H](C)C(=O)O)c(=O)oc2cc3c(cc12)CCC(C)(C)O3 | 4.6 | 5.3* | 1.7 | -9.7 | 3.5
Cc1ccsc1/C=N/NC(=S)NCc1ccccc1 | 3.6 | 2.0 | 0.1 | -3.6 | .
Cn1ccc2c(-c3ccccc3F)cc3c(c21)C1CCC3C1 (configuration not stated) | 8.3 | 1.6 | 0.1 | -3.4 | .
CC(C)=CCC[C@H](C)CC1Cc2[nH]c(=S)[nH]c(=O)c2C(c2ccc(F)cc2)O1 (some centres not stated) | -2.0 | 0.3 | 34.4 | 1.3 | .
CCN(CC)c1ccc(/C=N/NS(=O)(=O)c2ccc(CNC(C)=O)cc2)cc1 | -1.1 | 6.2* | 7.3 | -4.2 | 2.0
O=[N+]([O-])c1ccc(O)c(C=NNc2ccc(S(=O)(=O)O)cc2)c1 | 0.0 | 5.3* | 4.9 | -4.8 | 6.2*
COC(=O)[C@@]12C[C@@H](CC(=O)N3CCCCC3)C(=O)N(Cc3cccc4ccccc34)C1=CCC(C)(C)C2 | -5.5 | -1.5 | 7.0 | . | .
SMILES | sPLA2-III inh | MsrA inh | rCAG RNA binder | bovine MsrA act | MsrA conf
Oc1cccc(/C=N/Nc2ncnc3c2ncn3Cc2ccccc2)c1 | 5.8 | 4.8* | 4.0 | -10.3 | 5.2*
Cn1cccc1/C=N/NC(=O)c1ccco1 | 8.4 | 5.9* | -2.2 | -0.5 | 3.8
C=CCOc1cccc(/C=C\c2nc(O)c([N+](=O)[O-])c(=O)[nH]2)c1 | 2.0 | 4.8* | 7.5 | -2.0 | 3.8
NS(=O)(=O)c1ccc(NC(=S)NNC(=O)c2ccc(Br)o2)cc1 | 11.8 | 4.9* | 3.7 | 2.4 | 2.8
COc1cccc(CN2CCNC(=O)C2CC(=O)N(C)CCC2CCOCC2)c1 (configuration not stated) | -1.2 | -0.6 | -3.9 | -2.4 | .
COc1ccccc1C1Nc2ccccc2NC2=C1C(=O)CC(C)(C)C2 (configuration not stated) | 8.4 | 5.4* | -3.4 | -4.4 | 3.6
